In PubChem BioAssay (NCI):
About 79,000 compounds went through this panel and 15% of them were active in at least one assay; those are over-represented in the sample as a whole. The source made the active and inactive calls. Cut-off read from the data, not from the text of the source: active = growth inhibition above about 70%; inactive = the rest.

How the values were obtained:
[1] = NCI Yeast Anticancer Drug Screen. Data for the rad52 strain (AID 147);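 note: 0% = growth of vehicle-treated control cultures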; settings: S. cerevisiae rad52 mutant growth inhibition, stronger effect = higher value
Procedure, shortened: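 Inhibition of yeast growth, referenced to vehicle controls, was the measured output for a strain with defective DNA damage repair.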

[2] = NCI Yeast Anticancer Drug Screen. Data for the wt1 strain (AID 149);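 note: 0% = growth of vehicle-treated wt1 cultures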; settings: S. cerevisiae wt1 strain (SPY 50644) growth inhibition, stronger effect = higher value
Procedure, shortened: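 Using yeast strain wt1, compound-induced growth inhibition was determined against vehicle-treated cultures.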

[3] = NCI Yeast Anticancer Drug Screen. Data for the rad50EPP+ strain (AID 151);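 note: 0% = growth of vehicle-treated control cultures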; settings: S. cerevisiae rad50 mutant strain, stronger effect = higher value
Procedure, shortened: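 Genetically defined yeast (rad50EPP+, DNA damage repair alteration) is grown with compound, and inhibition of growth is expressed relative to vehicle-treated controls.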

[4] = NCI Yeast Anticancer Drug Screen. Data for the mgt1 strain (AID 153); settings: S. cerevisiae mgt1 mutant growth inhibition, stronger effect = higher value
Procedure, shortened: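 In the mgt1 strain, test compounds were added and growth inhibition was determined relative to vehicle-treated controls.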

[5] = NCI Yeast Anticancer Drug Screen. Data for the rad50 strain (AID 155);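 note: 0% = growth of vehicle-only cultures of the same strain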; settings: S. cerevisiae rad50 strain growth inhibition, stronger effect = higher value
Procedure, shortened: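 Relative growth inhibition (compound vs vehicle) was measured in yeast with a defined repair-gene alteration.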

[6] = NCI Yeast Anticancer Drug Screen. Data for the mec2-1 strain (AID 157); settings: S. cerevisiae mec2-1 strain, stronger effect = higher value
Procedure, shortened: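 Each compound was tested on mec2-1 yeast, a strain altered in DNA damage repair or cell cycle control. Growth inhibition is reported relative to vehicle.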

[7] = NCI Yeast Anticancer Drug Screen. Data for the rad14 strain (AID 159);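 note: 0% = growth of vehicle-treated control cultures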; settings: S. cerevisiae rad14 strain growth inhibition, stronger effect = higher value
Procedure, shortened: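 Screen for anticancer potential: a yeast strain altered in DNA damage repair is grown with compound, and reduced growth is quantified against vehicle controls.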

[8] = NCI Yeast Anticancer Drug Screen. Data for the sgs1 mgt1 strain (AID 161);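 note: 0% = growth of cultures given vehicle only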; settings: S. cerevisiae sgs1 mgt1 strain, stronger effect = higher value
Procedure, shortened: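 Genetically altered yeast, compound exposure, growth inhibition relative to vehicle.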

[9] = NCI Yeast Anticancer Drug Screen. Data for the cln2 rad14 strain (AID 165);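 note: 0% = growth equal to vehicle treated cultures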; settings: S. cerevisiae cln2 rad14 strain, stronger effect = higher value
Procedure, shortened: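 Test compounds were added to cln2 rad14 yeast cultures; inhibition of growth was then determined by comparison with vehicle treatment.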

[10] = NCI Yeast Anticancer Drug Screen. Data for the bub3 strain (AID 167); settings: S. cerevisiae bub3 mutant strain, stronger effect = higher value
Procedure, shortened: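 Screening used yeast with an engineered genetic alteration affecting cell cycle control. Compound-exposed cultures were compared with vehicle cultures, and reduced growth was taken as inhibition.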

[11] = NCI Yeast Anticancer Drug Screen. Data for the wt2 strain (AID 169);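 note: 0% = growth of vehicle-treated yeast cultures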; settings: S. cerevisiae wt2 strain growth inhibition, stronger effect = higher value
Procedure, shortened: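 The panel's yeast strains carry defined changes in DNA repair or cell cycle genes. Each strain is grown with compound, and growth loss is scored relative to vehicle.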

[12] = NCI Yeast Anticancer Drug Screen. Data for the mlh1 strain (AID 171);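 note: 0% = growth of vehicle-treated control cultures of the same strain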; settings: S. cerevisiae mlh1 strain growth inhibition, stronger effect = higher value
Procedure, shortened: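 Inhibition values reflect reduced yeast growth in the presence of compound, referenced to vehicle controls, using a strain chosen for its alteration in DNA repair or cell cycle control.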

[13] = NCI Yeast Anticancer Drug Screen. Data for the sgs1 strain (AID 173);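 note: 0% = growth of vehicle-only control cultures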; settings: S. cerevisiae sgs1 mutant, stronger effect = higher value
Procedure, shortened: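 Vehicle-treated cultures served as reference for growth inhibition of a yeast strain altered in DNA damage repair or cell cycle control after compound exposure.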

[14] = NCI Yeast Anticancer Drug Screen. Data for the mlh1 rad18 strain (AID 175); settings: S. cerevisiae mlh1 rad18 strain growth inhibition, stronger effect = higher value
Procedure, shortened: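 Inhibition values reflect reduced growth of mutant yeast versus vehicle-treated controls following compound exposure; the mutations affect DNA damage repair.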

[15] = NCI Yeast Anticancer Drug Screen. Data for the rad18 strain (AID 177); settings: S. cerevisiae rad18 mutant growth inhibition, stronger effect = higher value
Procedure, shortened: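 Steps: expose repair-mutant yeast to compound; measure growth; express as inhibition relative to vehicle control.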

[16] = at 5.0 µM (retest, dose inferred, filed as 0.5)
[17] = at 50.0 µM (retest, dose inferred, filed as 5.0)

Measured: growth inhibition

Cc1cc(CO)c(O)c(CNCc2cc(C)cc(CO)c2O)c1
inactive: [1]; at 1.2 µM 4% | [1]; at 3.7 µM 8% | [1]; at 11.0 µM 14% | [1]; at 33.0 µM 22% | [2]; at 1.2 µM 24% | [2]; at 3.7 µM 15% | [2]; at 11.0 µM 25% | [2]; at 33.0 µM 38% | [3]; at 1.2 µM -24% | [3]; at 3.7 µM -23% | [3]; at 11.0 µM -33% | [3]; at 33.0 µM -29% | [3]; at 100.0 µM -13% | [4]; at 1.2 µM -13% | [4]; at 3.7 µM -17% | [4]; at 11.0 µM -18% | [4]; at 33.0 µM -9% | [5]; at 1.2 µM 2% | [5]; at 3.7 µM 7% | [5]; [16] -25% | [5]; at 11.0 µM 2% | [5]; at 33.0 µM 19% | [6]; at 1.2 µM -14% | [6]; at 3.7 µM -7% | [6]; [16] -32% | [6]; at 11.0 µM -27% | [6]; at 33.0 µM -18% | [6]; [17] 42% | [7]; at 1.2 µM -16% | [7]; at 3.7 µM -29% | [7]; at 11.0 µM -42% | [7]; at 33.0 µM 35% | [8]; [16] -2% | [8]; [17] 22% | [9]; [16] -17% | [9]; [17] 48% | [10]; at 1.2 µM -14% | [10]; at 3.7 µM -6% | [10]; [16] -21% | [10]; at 11.0 µM -13% | [10]; at 33.0 µM -13% | [10]; [17] 52% | [10]; at 50.0 µM 68.8% | [11]; at 1.2 µM -8% | [11]; at 3.7 µM -11% | [11]; at 11.0 µM -12% | [11]; at 33.0 µM -8% | [12]; at 1.2 µM -27% | [12]; at 3.7 µM -30% | [12]; at 11.0 µM -13% | [12]; at 33.0 µM -7% | [13]; at 1.2 µM 3% | [13]; at 3.7 µM 8% | [13]; at 11.0 µM 9% | [13]; at 33.0 µM 40% | [14]; [16] 17% | [15]; at 1.2 µM 1% | [15]; at 3.7 µM -6% | [15]; at 11.0 µM -4% | [15]; at 33.0 µM 4%
active: [1]; at 100.0 µM 98% | [2]; at 100.0 µM 98% | [4]; at 100.0 µM 98% | [5]; [17] 88% | [5]; at 50.0 µM 89.5% | [5]; at 100.0 µM 98% | [6]; at 50.0 µM 77.2% | [6]; at 100.0 µM 98% | [7]; at 100.0 µM 97% | [8]; at 50.0 µM 90.6% | [9]; at 50.0 µM 72% | [10]; at 100.0 µM 98% | [11]; at 100.0 µM 98% | [12]; at 100.0 µM 98% | [13]; at 100.0 µM 99% | [14]; [17] 96% | [14]; at 50.0 µM 74.3% | [15]; at 100.0 µM 98%

O=Nc1c(NO)ccc2nn(-c3ccccc3)nc12
inactive: [1]; at 1.2 µM 29% | [1]; at 3.7 µM 68% | [2]; at 1.2 µM 12% | [2]; at 3.7 µM 27% | [3]; at 1.2 µM 22% | [3]; at 3.7 µM 33% | [3]; at 11.0 µM 51% | [3]; at 33.0 µM 65% | [3]; at 100.0 µM 66% | [4]; at 1.2 µM -1% | [4]; at 3.7 µM 24% | [5]; at 1.2 µM 12% | [5]; at 3.7 µM 42% | [5]; [16] 18% | [5]; at 50.0 µM 38% | [6]; at 1.2 µM 9% | [6]; at 3.7 µM 36% | [6]; [16] 1% | [7]; at 1.2 µM 7% | [7]; at 3.7 µM 31% | [9]; [16] 37% | [10]; at 1.2 µM 3% | [10]; at 3.7 µM 45% | [10]; [16] 1% | [11]; at 1.2 µM 25% | [11]; at 3.7 µM 41% | [13]; at 1.2 µM 61%
active: [1]; at 11.0 µM 98% | [1]; at 33.0 µM 98% | [1]; at 100.0 µM 98% | [2]; at 11.0 µM 96% | [2]; at 33.0 µM 98% | [2]; at 100.0 µM 96% | [4]; at 11.0 µM 98% | [4]; at 33.0 µM 98% | [4]; at 100.0 µM 99% | [5]; at 11.0 µM 96% | [5]; at 33.0 µM 97% | [5]; [17] 99% | [5]; at 100.0 µM 98% | [6]; at 11.0 µM 95% | [6]; at 33.0 µM 98% | [6]; [17] 99% | [6]; at 50.0 µM 88.5% | [6]; at 100.0 µM 97% | [7]; at 11.0 µM 97% | [7]; at 33.0 µM 98% | [7]; at 100.0 µM 98% | [9]; [17] 99% | [9]; at 50.0 µM 89.1% | [10]; at 11.0 µM 95% | [10]; at 33.0 µM 98% | [10]; [17] 99% | [10]; at 50.0 µM 90.4% | [10]; at 100.0 µM 97% | [11]; at 11.0 µM 96% | [11]; at 33.0 µM 99% | [11]; at 100.0 µM 98% | [13]; at 3.7 µM 79% | [13]; at 11.0 µM 98% | [13]; at 33.0 µM 99% | [13]; at 100.0 µM 98% | [14]; [16] 77% | [14]; [17] 98% | [14]; at 50.0 µM 91.5% | [15]; at 1.2 µM 79% | [15]; at 3.7 µM 90% | [15]; at 11.0 µM 97% | [15]; at 33.0 µM 97% | [15]; at 100.0 µM 97%
